This passage reports Potency results from PubChem BioAssay (NCATS).

Each structure is given as a SMILES string. Inconclusive results are not listed. Activity calls are given as the source filed them. Calls come from the whole dose curve; as a rule, active = well fitted inhibition curve with a large enough effect; inconclusive = small, poorly fitted or top-dose-only effect; inactive = flat fitted curve, though single readings scatter.

Holding throughout (test): qHTS profiling for inhibitors of Plasmodium falciparum proliferation (AID 504749); note: nearly all actives have a fitted effect of over 60% in size
Common to all, as to conditions: P. falciparum in erythrocytes, SYBR Green DNA, 72 h; series mostly up to 12.8 µM

One test relates to 3D7. A digest of the protocol: (§1)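 Fluorescence of SYBR Green-bound parasite DNA, read at 485/535 nm, served as the growth measure. Infected erythrocytes were cultured with compound 72 h; artemisinin (0.29 uM) and DMSO wells defined the normalization range.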
The subject of the next test is AA1029. A digest of the protocol: as §1
For a further test, the system named is ATS189. An outline of the steps:
as §1

The next test relates to CP185. An outline of the steps: as §1
The next test relates to CP192. A digest of the protocol: as §1
The subject of a further test is CP201. An outline of the steps:
as §1

The subject of another test is CP238. An outline of the steps:
as §1

The next test deals with CP250. An outline of the steps: as §1
The test system of the next test is CP262. An outline of the steps: as §1
A further test has as its system CP265. An outline of the steps: as §1
In the next test the test system is CP268. An outline of the steps: as §1
The next test relates to CP291. A digest of the protocol: as §1
In another test the test system is CP315. A digest of the protocol:
as §1

The next test relates to DIV30. An outline of the steps:
as §1

In another test the test system is JCK. An outline of the steps:
as §1

A further test deals with PAD. A digest of the protocol: as §1
Another test relates to PC26. A digest of the protocol: as §1
The test system of another test is SC27B. A digest of the protocol:
as §1

For another test, the system named is TAB109. A digest of the protocol: as §1
Potency is the fitted concentration of half-maximal effect.

With `CC1(C)OC2CO[C@]3(COS(N)(=O)=O)OC(C)(C)OC3C2O1` (stereo partly specified), the Potency entry in the test on 3D7, with AA1029, in the test on ATS189, with CP185, with CP192 and with CP201 was “inactive” in each case. Also, the Potency result in the test with CP238, in the test on CP250, with CP262, in the test on CP265, with CP268 and with CP291 was “inactive” throughout. The Potency entry in the test on CP315, in the test on DIV30, in the test on JCK, in the test on PAD, in the test with PC26 and with SC27B was “inactive” throughout. The Potency entry in the test with TAB109 was “inactive”.
`CC1(C)SC2C(N3C(=O)C(c4ccccc4)NC3(C)C)C(=O)N2C1C(=O)O` (stereo unspecified): the Potency result in the test with 3D7, in the test with AA1029, with ATS189, with CP185, with CP192 and in the test on CP201 was “inactive” each time. Moreover, the Potency entry in the test with CP238, in the test with CP250, in the test on CP262, in the test with CP265, in the test on CP268 and in the test on CP291 was “inactive” throughout. In addition, the Potency result with CP315, with DIV30, in the test with JCK, in the test on PAD, in the test with PC26 and in the test with SC27B was “inactive” throughout. Moreover, in the test with TAB109, the Potency result was “inactive”.
Consider `COC1C=CO[C@@]2(C)Oc3c(C)c(O)c4c(O)c(c(C=NN5CCN(C)CC5)c(O)c4c3C2=O)NC(=O)/C(C)=C\C=CC(C)C(O)[C@@H](C)C(O)C(C)[C@H](OC(C)=O)C1C` (stereo partly specified), for which the Potency in the test with 3D7 was 2000 nM (active); in the test on AA1029 it was 2000 nM (active); in the test on ATS189, 1580 nM (active); in the test on CP185, 3160 nM (active); in the test on CP192 it was 4260 nM (active); in the test on CP201, 5360 nM (active). Also, the Potency is 3550 nM (active) in the test with CP238; 6310 nM (active) in the test with CP250; 2130 nM (active) with CP262; 5010 nM (active) with CP265; 4780 nM (active) in the test on CP268; 4260 nM (active) with CP291. In addition, the Potency is 4780 nM (active) in the test on CP315; 536 nM (active) in the test with DIV30; 282 nM (active) in the test with PAD; 1070 nM (active) in the test on PC26; 282 nM (active) with SC27B; 2000 nM (active) in the test with TAB109.
Take `OCC1OC([S-])[C@H](O)C(O)C1O.[Au+]` (stereo partly specified): the Potency result in the test with 3D7, in the test on AA1029, in the test on ATS189, in the test on CP185, with CP192 and in the test with CP201 was “inactive” in each case. The Potency entry with CP238, in the test on CP250, in the test with CP262, in the test with CP265, in the test with CP268 and in the test with CP291 was “inactive” in each case. The Potency entry in the test on CP315, in the test with DIV30, with JCK, in the test on PAD, in the test on PC26 and with SC27B was “inactive” in each case. For the same compound, the Potency result in the test with TAB109 is “inactive”.
Take `CCC1OC(=O)C(C)[C@@H](O[C@H]2C[C@@](C)(OC)C(O)C(C)O2)C(C)[C@@H](O[C@@H]2OC(C)CC(N(C)C)C2O)[C@@](C)(O)CC(C)C(=O)[C@@H](C)C(O)[C@]1(C)O` (stereo partly specified): the Potency result in the test with 3D7, with AA1029, in the test with ATS189, in the test on CP185, in the test on CP192 and in the test on CP201 was “inactive” throughout. The Potency entry in the test on CP238, in the test on CP250, in the test with CP262, in the test with CP265, in the test on CP268 and in the test on CP291 was “inactive” in each case. Further, the Potency result in the test with CP315, with DIV30, with JCK, in the test on PAD, with PC26 and in the test on SC27B was “inactive” in each case.
Take `O=C1OC(CO)C(O)C(O)C1O` (stereo unspecified): the Potency result with 3D7, in the test with AA1029, in the test with ATS189, with CP185, with CP192 and in the test with CP201 was “inactive” each time. For the same compound, the Potency entry in the test on CP238, in the test on CP250, in the test on CP262, in the test with CP265, in the test with CP268 and with CP291 was “inactive” throughout. The Potency entry with CP315, with DIV30, in the test on JCK, in the test with PAD, in the test on PC26 and with SC27B was “inactive” each time. Moreover, in the test on TAB109, the Potency result was “inactive”.
As to `CC(C)C1CCC(C(=O)NC(Cc2ccccc2)C(=O)O)CC1` (stereo unspecified), the Potency result with 3D7, with AA1029, in the test with ATS189, in the test on CP185, with CP192 and with CP201 was “inactive” in each case. In addition, the Potency result in the test on CP238, with CP262, with CP265, with CP268, in the test on CP291 and with CP315 was “inactive” each time. For the same compound, the Potency result in the test with DIV30, with JCK, in the test on PAD, in the test on PC26, with SC27B and in the test on TAB109 was “inactive” each time.
For the compound `Nc1nc2ncc(CNc3ccc(C(=O)NC(CCC(=O)O)C(=O)O)cc3)nc2c(=O)[nH]1` (stereo unspecified), the Potency result in the test on 3D7, in the test with AA1029, in the test on ATS189, in the test on CP185, with CP192 and in the test with CP201 was “inactive” each time. The Potency result in the test with CP238, with CP250, in the test with CP262, in the test on CP265, in the test on CP268 and in the test with CP291 was “inactive” throughout. Further, the Potency entry in the test on CP315, with DIV30, with JCK, in the test on PAD, in the test with PC26 and in the test with SC27B was “inactive” in each case. Moreover, the Potency entry with TAB109 was “inactive”.
As for `COc1cc(C2c3cc4c(cc3C(O[C@@H]3OC5COC(c6cccs6)OC5C(O)C3O)C3COC(=O)C23)OCO4)cc(OC)c1O` (stereo partly specified), the Potency was 2000 nM (active) with 3D7; 2240 nM (active) in the test with AA1029; 2240 nM (active) in the test with ATS189; 2240 nM (active) with CP185; 4260 nM (active) in the test with CP192; 4780 nM (active) in the test with CP201. Moreover, the Potency in the test with CP238 is 2000 nM (active); with CP250 it was 2000 nM (active); with CP262 it was 8490 nM (active); in the test on CP265, 2820 nM (active); in the test with CP268 it was 4260 nM (active); in the test with CP291, 4260 nM (active). The Potency in the test on CP315 is 3790 nM (active); with DIV30, 2130 nM (active); in the test on JCK, 4470 nM (active); in the test on PAD, 2000 nM (active); in the test on PC26 it was 3790 nM (active); with SC27B, 3160 nM (active). Besides, the Potency in the test on TAB109 was 2240 nM (active).
As to `CC(=O)[C@]1(O)CCC2C3C=C(Cl)C4=CC(=O)C5CC5[C@@]4(C)C3CC[C@]21C` (stereo partly specified), the Potency entry with 3D7, with AA1029, with ATS189, with CP185, in the test on CP192 and with CP201 was “inactive” each time. For the same compound, the Potency result in the test on CP238, in the test on CP250, with CP262, with CP265, in the test on CP268 and in the test on CP291 was “inactive” each time. For the same compound, the Potency entry with CP315, with DIV30, in the test on JCK, with PAD, in the test with PC26 and with SC27B was “inactive” each time. Further, the Potency entry in the test on TAB109 was “inactive”.
Take `CC[C@@]12CCCN3CCc4c(n(c5ccccc45)[C@](O)(C(=O)OC)C1)C32` (stereo partly specified): the Potency entry in the test with 3D7, in the test with AA1029, in the test with ATS189, in the test on CP185, in the test with CP192 and in the test on CP201 was “inactive” each time. In addition, the Potency result in the test on CP238, with CP250, with CP262, with CP265, in the test with CP268 and with CP291 was “inactive” throughout. Besides, the Potency result in the test with CP315, in the test on DIV30, in the test with JCK, in the test with PAD, with PC26 and in the test with SC27B was “inactive” each time. Moreover, the Potency entry with TAB109 was “inactive”.
